# Shown are actives, neighbours in structure and some others; about 3% of the full set was active somewhere.
# TRAIL sens C8 = viability loss with TRAIL in NB7+C8 cells, primary screen, TRAIL sensitizer project, cell-based, ATPlite luminescence; inhibition (viability loss, TRAIL sensitization), % at 10 µM; AID 624354, 2012; actives 1% (n = 360,000);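 active = compounds causing at least 50% loss of cell viability in the single-dose screen, relative to plate controls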
# SENP7 block = SENP7 protease inhibitors, primary screen, biochemical, luminescence, uHTS. Sentrin-specific protease 7 (Homo sapiens), Q9BQF6. recombinant SENP7, Z-RLRGG-aminoluciferin luminescence, 40 min. inhibition, % at 5 µM. actives 1.5% (n = 330,000);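 active = inhibition above about 50% at the single test dose, limit read from the data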;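 also: plate controls were DMSO with enzyme for no effect and no enzyme buffer wells for full effect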
# Target sequence (Q9BQF6 706-1050 limits assumed): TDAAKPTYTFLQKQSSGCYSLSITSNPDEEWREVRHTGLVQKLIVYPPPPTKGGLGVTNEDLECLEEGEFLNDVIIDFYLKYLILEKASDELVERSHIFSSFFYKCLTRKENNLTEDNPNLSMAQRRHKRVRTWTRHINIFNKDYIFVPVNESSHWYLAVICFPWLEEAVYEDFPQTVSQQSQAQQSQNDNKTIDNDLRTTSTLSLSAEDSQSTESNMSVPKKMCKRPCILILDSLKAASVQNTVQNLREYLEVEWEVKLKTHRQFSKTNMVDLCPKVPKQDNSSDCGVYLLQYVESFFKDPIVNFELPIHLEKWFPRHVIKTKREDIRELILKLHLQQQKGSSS
# SENP8 block-1 = human SENP8 protease inhibitors, primary screen, biochemical, fluorescence, Nedd8 protein substrate, uHTS; Sentrin-specific protease 8 (Homo sapiens), Q96LD8; recombinant SENP8; inhibition, % at 20 µM; actives 0.64% (n = 360,000); AID 602440, 2012; in the data active = inhibition mostly above about 40%, no sharp cut-off; inactive = mostly below about 27%
# Target sequence (Q96LD8 whole entry, looked up): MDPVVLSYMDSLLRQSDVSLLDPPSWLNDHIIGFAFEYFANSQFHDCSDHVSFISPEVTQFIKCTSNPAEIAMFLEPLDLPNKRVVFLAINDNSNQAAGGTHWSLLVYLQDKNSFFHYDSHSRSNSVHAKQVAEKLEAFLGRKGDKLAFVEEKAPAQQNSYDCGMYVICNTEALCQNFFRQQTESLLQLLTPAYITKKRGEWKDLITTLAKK
# SENP8 block-2 = SENP8 protease inhibitors, primary screen, biochemical, luminescence; Sentrin-specific protease 8 (Homo sapiens), Q96LD8; purified SENP8, Z-RLRGG-aminoluciferin cleavage; inhibition, % at 10 µM; AID 2540, 2010; actives 1.2% (n = 330,000); in the data active = inhibition above about 50%
# SENP6 block = SENP6 protease inhibitors, primary screen, biochemical, luminescence, uHTS | inhibition, % at 10 µM | Recombinant SENP6 catalytic domain, aminoluciferin luminescence | Sentrin-specific protease 6 (Homo sapiens), Q9GZR1 | actives 1.8% (n = 330,000);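 active = inhibition above about 50% at the single tested dose, limit read from the data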;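 also: plate controls were DMSO wells with enzyme for no effect and DMSO wells lacking enzyme for full effect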
# PPC-1+TRAIL kill = compounds killing PPC-1 cancer cells with TRAIL present, primary screen, TRAIL potentiator project, ATPLite luminescence, uHTS. PPC-1 cells + TRAIL, ATPLite viability luminescence. cell killing (% activity), % at 4 µM or 5 µM. actives 0.41% (n = 220,000);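 active = cell killing above 50% in the first pass at 4 µM, then a duplicate retest at 5 µM averaging 50% or more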;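 also: plate controls were cells with TRAIL plus DMSO for no effect and medium-only wells lacking cells for full effect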
# * = called active by the depositor; i = inactive; . = no result shown.
SMILES,TRAIL sens C8,SENP7 block,SENP8 block-1,SENP8 block-2,SENP6 block,PPC-1+TRAIL kill
CCn1cc(S(=O)(=O)N2CCN(c3ccc(Cl)cc3)CC2)cn1,8,-4,2,8,0,.
COc1ccc(-c2cc(C(=O)N3CCN(c4ccccc4O)CC3)c3ccccc3n2)cc1,63*,-7,i,-19,-24,.
O=C(Nc1ccc2c(c1)CCCN2C(=O)c1ccccc1)c1ccccc1Br,4,20,17,25,38,.
CC1CC(C)(C)Nc2ccc(N=O)cc21 (configuration not stated),2,.,45*,.,.,12
C[C@H](NC(=O)N1CCn2c1nc1ccccc12)C(=O)N1CCCCC1,-13,8,14,-4,-17,.
COc1ccc(-n2cnc3ccccc32)cc1,1,-4,15,-16,-21,6
O=C(c1[nH]c(C(F)(F)F)nc1-c1ccccc1)N1CCC2(CC1)C(=O)NCN2c1ccccc1,-8,.,16,.,.,.
S=c1nc[nH]c2c1ncn2C1CCCO1 (configuration not stated),73*,-4,15,-12,-14,31
Cc1ccc(C(=O)N/N=C\c2ccc([N+](=O)[O-])s2)cn1,33,11,32,31,39,5
Cn1c2ccccc2c(=O)n2c(=O)c3ccccc3cc12,.,95*,.,97*,90*,4
CCCCN=C1NN=C(c2ccc3c(c2)OCCO3)CS1,63*,-2,-10,18,15,30
COc1ccc(-n2c(C)nn(C)c2=O)cc1,-9,-6,4,-7,-5,4
O=S(=O)(O)c1cc(O)c(N=Nc2ccc(O)cc2O)c2ccccc12,18,.,12,.,.,.
CCOc1ccc(/C=N/NC(=O)c2ccccc2NC(=O)c2ccc(OC)cc2)cc1,76*,2,-106,-12,-1,36
COC(=O)[C@@]1(Sc2ccc(C)cc2)CC(=O)N[C@@H]1c1ccc(Br)cc1,-5,.,10,.,.,.
C#CCOc1c(Br)cc(/C=C2/C(=O)ON=C2C)cc1OC,3,5,6,4,-10,.
COc1ccc(C(=O)NOCc2ccccc2)cc1,56*,17,11,4,19,.
Oc1ccc(/C=N/NC(=S)Nc2cccnc2)c(O)c1O,-18,.,56*,.,.,4
O=C(N/N=C/c1ccccc1)c1ccc2c(c1)OCO2,56*,19,19,-2,11,.
Cc1ccc(NC(=O)CSc2ccc(-c3ccc4c(c3)OCO4)nn2)cc1F,55*,3,8,13,3,29
CC(=O)Nc1nccc(-c2cc(-c3ccccc3)no2)n1,.,8,.,12,2,-8
CNS(=O)(=O)c1cccc(C(=O)OCC(=O)c2cc(C)n(CC3CCCO3)c2C)c1 (configuration not stated),62*,-9,9,-6,13,.
CCc1ccc(/C=C2\SC(=S)N(CCCC(=O)NCCCN3CCOCC3)C2=O)cc1,75*,.,18,.,.,.
COc1ccc(C(C#N)N2N=C(c3ccccc3)CC2c2ccccc2)cc1OC (configuration not stated),16,73*,-8,-10,28,-4
Cc1cc(N)n2nc(-c3ccccc3)cc2n1,77*,.,-148,.,.,68*
SMILES,TRAIL sens C8,SENP7 block,SENP8 block-1,SENP8 block-2,SENP6 block,PPC-1+TRAIL kill
CCN(CC)CCCNC(=O)CNC(=O)c1nn(-c2ccc(OC)cc2OC)c(=O)c2ccccc12,-10,.,6,.,.,.
Cn1c(=O)c(/C=C/c2ccccc2)nc2ccccc21,30,-2,-378,14,9,6
CCN1CCN(Cc2ccc(NC(=O)c3ccc(C)c(NC(=O)c4nccn4C)c3)cc2C(F)(F)F)CC1,8,4,6,4,6,19
O=C(CCl)N(CCCNC(=O)C(F)(F)F)c1ccc([N+](=O)[O-])cc1,95*,-3,15,-3,2,21
COc1cc(S(=O)(=O)N2CC(=O)Nc3ccccc32)ccc1NC(C)=O,-9,0,-48,4,-5,.
COc1ccc(-c2nn(-c3ccccc3)cc2/C=N/N=C(N)N)cc1OC,25,-3,-412,-13,-22,55*
CCCCCNC(=O)c1[nH]c(C(F)(F)F)nc1-c1ccccc1,-28,.,18,.,.,.
O=C(O)c1cccc2c1C(=O)c1cc([N+](=O)[O-])cc([N+](=O)[O-])c1-2,-3,.,44*,.,.,.
O=C(Nc1ccccc1)c1ccc(Br)o1,0,25,10,4,25,11
CC(=O)n1cc(N(C(=O)CCl)c2ccc(Cl)cc2)c2ccccc21,94*,0,17,4,-24,39
O=C(NC(=S)NNC(=O)c1cc2ccccc2cc1O)c1ccco1,17,45,8,61*,15,13
CCN1C(=O)/C(=C2\C=Cc3ccccc3N2CC)SC1=S,-1,9,46*,0,-19,17
COc1ccc(-c2cc(-c3ccccc3)c(C#N)c(S(C)(=O)=O)n2)cc1,78*,1,i,-1,4,47
O=C(N/N=C/c1ccc[nH]1)c1c[nH]c2ccccc12,78*,2,-82,11,7,.
O=[N+]([O-])c1ccc(N=Nc2c(O)[nH]c3ccc(F)cc23)cc1,54*,12,31,3,-5,.
CC(C)c1ccc(NC(=O)Nc2nc(C(N)COCc3ccccc3)cs2)cc1 (configuration not stated),77*,.,14,.,.,.
COCc1cc(CN2CCCC2)c(O)c2ncccc12,-3,12,16,1,4,-2
Fc1cccc(F)c1/C=C/c1ccc2ccccc2n1,58*,5,-50,40,39,-5
Nc1c(Cl)ncnc1NCc1ccccc1,10,-2,22,9,2,.
O=C(NCC(=O)N(CC1CCCO1)C(C(=O)NC1CCCCC1)c1cccnc1)c1cccs1 (configuration not stated),-11,0,4,4,-8,5
CCCCOc1ccc(-c2nc(=S)[nH][nH]2)cc1,61*,0,9,-11,-11,16
Cc1ccccc1Nc1nn2c(=O)c3ccccc3nc2s1,50*,10,-8,-1,-11,41
NS(=O)(=O)c1ccc(N=Nc2c(-c3ccccc3)[nH]n(-c3nc(-c4ccccc4)cs3)c2=O)cc1,54*,-7,30,-13,0,15

# Bioassay records (PubChem BioAssay)
